# Experimental data from PubChem BioAssay.
# Active and inactive are the calls of the source. Rule as the data show it, unless noted: active = inhibition above about 80%; inactive = the rest.
# Experiments:
# [1] = viability rescue of complex I mutant cybrids, primary screen, cell-based, galactose medium, ATP luminescence (AID 1645843;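 active = z-score of at least 1.8 in each of two replicates, scored against plate mean and spread of sample wells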;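 also: positive z means more ATP and so rescue of galactose-driven cybrid death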); conditions: complex I mutant cybrid cells, 72 h, stronger effect = higher value
# [2] = LFS_MB_P medulloblastoma growth inhibition, cell-based, chromothripsis tumors, cisplatin or BGB combos (AID 1671449); conditions: LFS_MB_P medulloblastoma cells;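 also: cells exposed for 96 hours; 0% = vehicle DMSO and 100% = killing by high DMSO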
# [3] = HDN33 neuroblastoma growth inhibition, cell-based, chromothripsis tumors, cisplatin or BGB combos (AID 1671450); conditions: HDN33 neuroblastoma cells, stronger effect = higher value;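 also: cells exposed to compound for four days; 0% = vehicle DMSO and 100% = cell killing by high DMSO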
# [4] = ICB984 medulloblastoma cell growth inhibition, synergistic combos for chromothripsis tumors, cisplatin or BGB combos (AID 1671451; call rule not given here;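 also: cells exposed for 96 hours before readout; 0% = vehicle DMSO and 100% = killing by high DMSO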); conditions: ICB984 medulloblastoma cells, drug combinations, stronger effect = higher value
# [5] = LFS_MB_1R medulloblastoma cell growth inhibition, synergistic combos for chromothripsis tumors, cisplatin or BGB combos (AID 1671452); conditions: LFS_MB_1R medulloblastoma cells, stronger effect = higher value;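 also: cells exposed for 96 hours before readout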
# [6] = HTB85 osteosarcoma cell growth inhibition, synergistic combos for chromothripsis tumors, BGB or cisplatin IC20 combos (AID 1671453); conditions: HTB85 osteosarcoma cells, drug combinations, stronger effect = higher value;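 also: cells exposed for 96 hours before readout; 0% = vehicle DMSO and 100% = high DMSO killing control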
# [7] = CRL2098 osteosarcoma cell growth inhibition, synergistic combos for chromothripsis tumors, BGB or cisplatin IC20 combos (AID 1671454); conditions: CRL2098 osteosarcoma cells, drug combinations, stronger effect = higher value;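 also: cells exposed for 96 h before readout; 0% = vehicle DMSO and 100% = killing by high DMSO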
# [8] = HD-MB03 medulloblastoma cell growth inhibition, synergistic combos for chromothripsis tumors, BGB or cisplatin IC20 combos (AID 1671455; in the data active = inhibition above about 83%;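 also: 0% = vehicle DMSO and 100% = high DMSO as cytotoxic control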); conditions: HD-MB03 medulloblastoma cells, stronger effect = higher value
# [9] = UWB1.289 ovarian carcinoma cell growth inhibition, synergistic combos for chromothripsis tumors, BGB or cisplatin combos (AID 1671456); conditions: UWB1.289 ovarian carcinoma cells, stronger effect = higher value;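 also: cells exposed to compound for four days; 0% = vehicle DMSO and 100% = killing by high DMSO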
# [10] = LFS_MB_2R medulloblastoma cell growth inhibition, synergistic combos for chromothripsis tumors, cisplatin combos (AID 1671457); conditions: LFS_MB_2R medulloblastoma cells, stronger effect = higher value;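 also: cells exposed to compound for four days before readout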
# [11] = MDA-MB-436 breast carcinoma cell growth inhibition, synergistic combos for chromothripsis tumors, BGB or cisplatin combos (AID 1671458; call rule not given here;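 also: cells exposed for 96 hours; 0% = vehicle DMSO and 100% = killing by high DMSO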); conditions: MDA-MB-436 breast carcinoma growth inhibition, drug combinations, stronger effect = higher value
# [12] = UWB1.289_BRCA1 ovarian cancer growth, cell-based, BGB or cisplatin combinations (AID 1671459); conditions: UWB1.289 BRCA1 ovarian carcinoma, drug combinations, stronger effect = higher value
# [13] = human astrocyte viability loss, single and combined drugs, cytotoxicity control for chromothriptic childhood tumor combination screen, cell-based, BGB or cisplatin IC20 combos (AID 1671460); conditions: Human astrocytes, drug combinations, stronger effect = higher value;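 also: cells exposed to compounds for 96 hours before viability readout; 0% = vehicle and 100% = killing control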
# [14] = growth inhibition of BT084 medulloblastoma cells, cell-based, ICGC_MB145, cisplatin and BGB IC40 combos (AID 1671461); conditions: drug combinations, stronger effect = higher value;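 also: cells exposed to drugs for 96 hours; 0% = vehicle DMSO and 100% = high DMSO full killing control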
# [15] = growth inhibition of RCMB18 medulloblastoma cells, cell-based, cisplatin and BGB IC40 combos (AID 1671462); conditions: stronger effect = higher value;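 also: cells exposed to compound for four days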
# [16] = growth inhibition of CRL1545 osteosarcoma cells, cell-based, cisplatin and BGB IC20 combos (AID 1671464); conditions: stronger effect = higher value;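 also: cells exposed to compound for 96 hours before readout; 0% = vehicle DMSO and 100% = high DMSO killing control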
# [17] = measured here: combination with BGB IC40, at 0.05 µM
# [18] = measured here: with BGB IC20 combination, at 0.5 µM
# [19] = measured here: with cisplatin IC20 combination, at 0.5 µM
# [20] = measured here: combination with cisplatin, at 0.5 µM
# [21] = measured here: combination with cisplatin, at 5 µM
structure (smiles),measurement,setting,value
COC(=O)CCC(=O)N1CCc2[nH]nc(-c3ccc4c(c3)OCO4)c2C1,z-score,[1],-0.12 (inactive)
O=c1cc(-c2ccc(O)cc2)[nH]c(=S)[nH]1,inhibition,"[2]; at 0.5 µM, stronger effect = higher value",85.3% (active)
same,inhibition,"[2]; measured here: combination with BGB IC20, at 0.005 µM",-1.36%
same,inhibition,"[2]; measured here: combination with BGB IC40, at 0.005 µM",-7.24%
same,inhibition,[2]; [17],-1.51%
same,inhibition,"[2]; measured here: combination with cisplatin, at 0.5 µM, stronger effect = higher value",79.3%
same,inhibition,"[2]; measured here: combination with cisplatin, at 5 µM, stronger effect = higher value",3.08%
same,inhibition,"[3]; BGB combo, at 5 µM",-16.4%
same,inhibition,[3]; at 0.5 µM,-17.1% (inactive)
same,inhibition,"[3]; cisplatin combo, at 5 µM",-30.3%
same,inhibition,[3]; [18],-22.1%
same,inhibition,[3]; [19],-12.8%
same,inhibition,"[3]; single agent, at 5 µM",-27.7%
same,inhibition,"[4]; BGB IC20 combo, at 0.005 µM",-9.88%
same,inhibition,"[4]; BGB IC40 combo, at 0.005 µM",-25.6%
same,inhibition,"[4]; BGB IC40 combo, at 0.05 µM",-24.8%
same,inhibition,[4]; at 0.5 µM,-27.2% (inactive)
same,inhibition,"[4]; cisplatin combo, at 0.05 µM",-31.2%
same,inhibition,"[4]; cisplatin combo, at 0.5 µM",-50.4%
same,inhibition,"[4]; cisplatin combo, at 5 µM",-7.23%
same,inhibition,"[4]; measured here: 5 uM single agent, at 5 µM",-15.4%
same,inhibition,[5]; at 0.5 µM,-1.38% (inactive)
same,inhibition,[5]; [17],-3.87%
same,inhibition,[5]; [20],-24.1%
same,inhibition,[5]; [21],1.81%
same,inhibition,[6]; at 0.5 µM,-22.5% (inactive)
same,inhibition,"[6]; measured here: with BGB IC20, at 0.5 µM",-21.9%
same,inhibition,"[6]; measured here: with BGB IC20, at 5 µM",-6.6%
same,inhibition,"[6]; measured here: with cisplatin IC20, at 0.5 µM",-20.1%
same,inhibition,"[6]; measured here: with cisplatin IC20, at 5 µM",14%
same,inhibition,"[6]; single agent, at 5 µM",-1.02%
same,inhibition,[7]; at 0.5 µM,-53% (inactive)
same,inhibition,"[7]; measured here: combination with BGB at IC20, at 0.5 µM",-28.7%
same,inhibition,"[7]; measured here: combination with cisplatin at IC20, at 0.5 µM",-91.5%
same,inhibition,[8]; at 0.5 µM,-13.4% (inactive)
same,inhibition,"[8]; measured here: combo with BGB at IC20, at 0.5 µM",-10.4%
same,inhibition,"[8]; measured here: combo with cisplatin at IC20, at 0.5 µM",-24.5%
same,inhibition,[9]; at 0.5 µM,-11.6% (inactive)
same,inhibition,"[9]; measured here: inhibition with BGB combination, at 0.05 µM",-5.24%
same,inhibition,"[9]; measured here: inhibition with cisplatin combination, at 0.05 µM",-19.2%
same,inhibition,[10]; at 0.5 µM,-8.7% (inactive)
same,inhibition,[10]; [20],-16.1%
same,inhibition,[10]; [21],-5.06%
same,inhibition,[11]; at 0.5 µM,-9.32% (inactive)
same,inhibition,"[11]; measured here: BGB combination, at 0.5 µM",-13.5%
same,inhibition,"[11]; measured here: BGB combination, at 5 µM",-8.05%
same,inhibition,"[11]; measured here: cisplatin combination, at 0.5 µM",-15.9%
same,inhibition,"[11]; measured here: cisplatin combination, at 5 µM",-5.07%
same,inhibition,"[12]; BGB combination, concentration series, at 5 µM",-21.3%
same,inhibition,[12]; at 0.5 µM,-19.2% (inactive)
same,inhibition,"[12]; cisplatin combination, concentration series, at 5 µM",2.65%
same,inhibition,[13]; at 0.5 µM,-9.33% (inactive)
same,inhibition,"[13]; measured here: combo with BGB IC20, at 0.5 µM",-17.6%
same,inhibition,"[13]; measured here: combo with cisplatin IC20, at 0.5 µM",-15.4%
same,inhibition,[14]; at 0.5 µM,6.07% (inactive)
same,inhibition,"[14]; cisplatin combination, at 0.5 µM",-1.5%
same,inhibition,"[14]; cisplatin combination, at 5 µM",-121%
same,inhibition,"[14]; measured here: BGB IC40 combination 0.05 uM, at 0.05 µM",27.5%
same,inhibition,"[14]; single agent, at 5 µM",15.9%
same,inhibition,[15]; at 0.5 µM,-1.5% (inactive)
same,inhibition,"[15]; cisplatin combo, at 5 µM",-3.95%
same,inhibition,"[15]; measured here: BGB IC40 combination, at 0.05 µM",-13.5%
same,inhibition,[15]; [20],-10.5%
same,inhibition,"[15]; single agent, at 5 µM",21.7%
same,inhibition,[16]; at 0.5 µM,-18.8% (inactive)
same,inhibition,[16]; [18],-19.4%
same,inhibition,[16]; [19],-20.3%
same,inhibition,"[16]; single agent, at 0.05 µM",0.873%
same,inhibition,"[16]; single agent, at 5 µM",-68.2%
